Data reported in PubChem BioAssay (Tox21).
A number with no mark means an inactive call. Calls follow the shape of the dose curve; as a rule, active = well fitted curve in the direction sought with a large enough effect in the repeat runs; inconclusive = weak or mixed curves; inactive = flat fitted curve, though single readings scatter.

Test: qHTS assay to test for compound auto fluorescence at 590 nm (red) in HepG2 cells (AID 720674)
Details: HepG2 autofluorescence, red 540/590 nm, 1 h; series mostly up to 91.3 µM; fluorescence, relative to Rose Bengal: at the top concentration
How it was run: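 Compound auto-fluorescence is scored relative to Rose Bengal sodium, measured at 540/590 nm in live HepG2 cultures after 1 hr compound contact (37 C, 5% CO2).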
% is scaled to controls: 0 for no effect and ±100 for the full control effect.

SMILES | fluorescence, relative to Rose Bengal
CC(=O)SCC(CC(=O)c1ccc(C)cc1)C(=O)O (configuration not stated) | 0.0864% [at 46 µM]
CCCCCCC(=O)c1ccccc1 | 0.134%
CC(=O)c1ccc2ccc3ccccc3c2c1 | -0.276%
CC(=O)OCC(=O)[C@@]1(O)CC[C@H]2[C@@H]3CCC4=CC(=O)C=C[C@]4(C)[C@H]3[C@@H](O)C[C@@]21C | -0.377% [at 46 µM]
CCCCCCCCS(=O)(=O)O | -0.16%
COC(=O)c1c(C)cc(O)c(C)c1O | 0.023%
CCCCCCCCCCCCCCCC(=O)OC | 0.0004% [at 18.6 µM]
COc1cc(NS(=O)(=O)c2ccc(N)cc2)ncn1 | -0.434% [at 18.6 µM]
O=S(=O)(O)c1cc(I)c(O)c2ncccc12 | -0.263% [at 46 µM]
C[C@H]1COc2c(C3(N)CC3)c(F)cc3c(=O)c(C(=O)O)cn1c23 | -0.356% [at 46 µM]
CC(C)(O)CCCC1=CCC(C=O)CC1 (configuration not stated) | 0.0877% [at 95.7 µM]
C=CCN1CCc2nc(N)sc2CC1 | -0.164% [at 46 µM]
O=Cc1ccccc1S(=O)(=O)O | 0.145%
CC[C@@]1(c2ccccc2)NC(=O)N(C)C1=O | -0.207% [at 46 µM]
c1cc2ccc3ccc4ccc5cccc6c(c1)c2c3c4c56 | 0.113% [at 3.72 µM]
CCN1CCN(C(=O)N[C@@H](C(=O)N[C@@H]2C(=O)N3[C@@H]2SC(C)(C)[C@H]3C(=O)O)c2ccccc2)C(=O)C1=O | -0.0165% [at 46 µM]

SMILES | fluorescence, relative to Rose Bengal
O=C(O)Cc1c(Cl)ccc(Cl)c1Cl | 0.0872%
CC(C)(O)c1ccc(C(C)(C)O)cc1 | 0.11%
NC(=O)CC[C@@H](N)C(=O)O | -0.0842% [at 46 µM]
CCCCCC(CC)OC(=O)CCCOc1ccc(Cl)cc1Cl (configuration not stated) | -0.418%
O=C(O)/C=C(\CC(=O)O)C(=O)O | -0.32% [at 46 µM]
O=C(O)CCC(=O)Nc1ccc(S(=O)(=O)Nc2nccs2)cc1 | -0.131% [at 18.6 µM]
C/C(=N\O)c1ccc(OCC(=O)N2CCCCC2)cc1 | 0.0036% [at 46 µM]
Cc1ccc(Br)cc1 | -0.0768%
C=CC(=O)OCCOCCOCC | 0.0948%
CC(C)OCCO | -0.168%
N#Cc1ccccc1C#N | -0.0115%
O=C(O)COc1ccc2ccccc2c1 | -0.143%
COC(=O)N/N=C/c1c[n+]([O-])c2ccccc2[n+]1[O-] | 0.701% [at 46 µM]
CCCCCCCCCCCCCCCC/C=C/C1CC(=O)OC1=O (configuration not stated) | -0.0361% [at 46 µM]
COCc1nnc(-c2ccc[n+]([O-])c2)n1-c1c(Cl)c(Cl)cc2[nH]c(=O)c(=O)[nH]c12 | -0.0743%
NS(=O)(=O)c1cc2c(cc1C(F)(F)F)NCNS2(=O)=O | 0.362% [at 18.6 µM]
